Source: PubChem BioAssay (EPA / NIEHS)
The source made the active and inactive calls. The calls were made as follows: active = hit-call score of the fitted dose curve at least 0.9, where 1 is the maximum; inactive = score below 0.9.

Legend:
[1] = read-out: Thrombomodulin, THBD (gene 7056); assay: BSK_CASM3C_Thrombomodulin: BioMAP Diversity Plus: CASM3C Assay for Thrombomodulin Biomarker Activity (AID 2283051); settings: primary human coronary artery smooth muscle cells; actives raise or lower the signal;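 also: thrombomodulin protein level measured by ELISA 24 h after dosing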
[2] = read-out: Tissue Factor, F3 (gene 2152); assay: BSK_CASM3C_TissueFactor: BioMAP Diversity Plus: CASM3C Assay for Tissue Factor Biomarker Activity (AID 2283052); settings: primary human coronary artery smooth muscle cells; actives raise or lower the signal;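 also: cell surface tissue factor protein level read by ELISA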
[3] = read-out: Interferon-gamma inducible Protein 10 (IP10), CXCL10 (gene 3627); assay: BSK_hDFCGF_IP10: BioMAP Diversity Plus: hDFCGF Assay for Interferon-gamma inducible Protein 10 (IP10) Biomarker Activity (AID 2283053); settings: primary human foreskin fibroblasts; actives raise or lower the signal
How it was run: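 IP-10 levels, quantified by ELISA, are taken from human foreskin fibroblast cultures 24 h after chemical treatment, with DMSO serving as negative control and baseline for bidirectional analysis.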

[4] = read-out: Urokinase-type plasminogen activator receptor (uPAR), PLAUR (gene 5329); assay: BSK_CASM3C_uPAR: BioMAP Diversity Plus: CASM3C Assay for Urokinase-type plasminogen activator receptor (uPAR) Biomarker Activity (AID 2283054); settings: primary human coronary artery smooth muscle cells; actives raise or lower the signal;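 also: cell-surface uPAR protein level quantified by ELISA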
[5] = read-out: Vascular cell adhesion molecule 1 (VCAM1), VCAM1 (gene 7412); assay: BSK_CASM3C_VCAM1: BioMAP Diversity Plus: CASM3C Assay for Vascular cell adhesion molecule 1 (VCAM1) Biomarker Activity (AID 2283055); settings: primary human coronary artery smooth muscle cells; actives raise or lower the signal;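 also: VCAM-1 protein level quantified by ELISA on the cells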
[6] = read-out: Collagen III, COL3A1 (gene 1281); assay: BSK_hDFCGF_CollagenIII: BioMAP Diversity Plus: hDFCGF Assay for Collagen III Biomarker Activity (AID 2283056); settings: primary human foreskin fibroblasts; actives raise or lower the signal
How it was run: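 Human foreskin primary fibroblasts were exposed to test chemicals for 24 h, after which collagen III was quantified by ELISA. Activity was fitted bidirectionally against DMSO as negative control and baseline.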

[7] = read-out: Epidermal growth factor receptor (EGFR), EGFR (gene 1956); assay: BSK_hDFCGF_EGFR: BioMAP Diversity Plus: hDFCGF Assay for Epidermal growth factor receptor (EGFR) Biomarker Activity (AID 2283057); settings: primary human foreskin fibroblasts; actives raise or lower the signal
How it was run: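 Measured by ELISA: EGFR levels on primary human foreskin fibroblasts 24 h after chemical treatment, analysed relative to DMSO with bidirectional fitting.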

[8] = read-out: Interleukin-8 (IL8), CXCL8 (gene 3576); assay: BSK_hDFCGF_IL8: BioMAP Diversity Plus: hDFCGF Assay for Interleukin-8 (IL8) Biomarker Activity (AID 2283058); settings: primary human foreskin fibroblasts; actives raise or lower the signal
How it was run: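 hDFCGF human dermal fibroblasts; 24 h chemical exposure; IL-8 by ELISA; bidirectional curve fit vs DMSO baseline; gain or loss of signal scored.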

[9] = BSK_hDFCGF_Proliferation: Cell Proliferation Assessment in the BioMAP Diversity Plus: hDFCGF Assay (AID 2283059); settings: primary human foreskin fibroblasts;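 also: curves fitted for both rise and fall of signal versus DMSO baseline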
How it was run: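 Steps: dose primary human dermal fibroblasts (foreskin); […] fix in 10% TCA; stain with 0.1% SRB; read 560 nm; fit gain or loss of signal against DMSO.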

[10] = read-out: Macrophage colony-stimulating factor (MCSF), CSF1 (gene 1435); assay: BSK_hDFCGF_MCSF: BioMAP Diversity Plus: hDFCGF Assay for Macrophage colony-stimulating factor (MCSF) Biomarker Activity (AID 2283060); settings: primary human foreskin fibroblasts; actives raise or lower the signal
How it was run: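 Human foreskin primary fibroblasts were treated with test chemical for 24 h, and M-CSF was then measured by ELISA. Data were fitted bidirectionally against DMSO as the negative control and activity baseline.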

[11] = BSK_hDFCGF_SRB: Viability Assessment in the BioMAP Diversity Plus: hDFCGF Assay (AID 2283061); settings: primary human foreskin fibroblasts;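 also: cells exposed to compound for 24 h before the read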
How it was run: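 Human foreskin primary fibroblasts were treated with compound and assessed 24 h after dosing. Total protein was measured by sulforhodamine B staining (0.1% SRB after 10% TCA fixation, 560 nm read) as a cytotoxicity marker, with bidirectional fitting against DMSO baseline.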

[12] = read-out: TIMP metallopeptidase inhibitor 1 (TIMP1), TIMP1 (gene 7076); assay: BSK_hDFCGF_TIMP1: BioMAP Diversity Plus: hDFCGF Assay for TIMP metallopeptidase inhibitor 1 (TIMP1) Biomarker Activity (AID 2283062); settings: primary human foreskin fibroblasts; actives raise or lower the signal
How it was run: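 Primary human foreskin fibroblasts in the hDFCGF system were dosed with compound for 24 h, then TIMP-1 was measured by ELISA. Activity was fitted bidirectionally relative to DMSO control; parallel SRB staining assessed cytotoxicity.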

[13] = read-out: Monokine induced gamma interferon (MIG), CXCL9 (gene 4283); assay: BSK_hDFCGF_MIG: BioMAP Diversity Plus: hDFCGF Assay for Monokine induced gamma interferon (MIG) Biomarker Activity (AID 2283063); settings: primary human foreskin fibroblasts; actives raise or lower the signal
How it was run: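 ELISA read-out of MIG from primary human dermal fibroblasts 24 h post-dosing. Gain or loss of signal fitted bidirectionally, DMSO as baseline.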

[14] = read-out: Matrix Metallopeptidase 1 (MMP1), MMP1 (gene 4312); assay: BSK_hDFCGF_MMP1: BioMAP Diversity Plus: hDFCGF Assay for Matrix Metallopeptidase 1 (MMP1) Biomarker Activity (AID 2283064); settings: primary human foreskin fibroblasts; actives raise or lower the signal
How it was run: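 Primary human foreskin fibroblasts in the hDFCGF system were dosed with test chemical, and MMP1 was measured by ELISA 24 h later. Values come from bidirectional curve fitting against the DMSO baseline.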

[15] = read-out: Vascular cell adhesion molecule 1 (VCAM1), VCAM1 (gene 7412); assay: BSK_hDFCGF_VCAM1: BioMAP Diversity Plus: hDFCGF Assay for Vascular cell adhesion molecule 1 (VCAM1) Biomarker Activity (AID 2283065); settings: primary human foreskin fibroblasts; actives raise or lower the signal;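 as to AC50: VCAM-1 protein level quantified by ELISA after 24 h chemical exposure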
How it was run: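 Primary human foreskin fibroblasts (hDFCGF system) were dosed with chemical and VCAM-1 was measured by ELISA 24 h later. Bidirectional curve fitting used DMSO as negative control and activity baseline.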

[16] = read-out: Plasminogen activator inhibitor-1 (PAI1), SERPINE1 (gene 5054); assay: BSK_hDFCGF_PAI1: BioMAP Diversity Plus: hDFCGF Assay for Plasminogen activator inhibitor-1 (PAI1) Biomarker Activity (AID 2283066); settings: primary human foreskin fibroblasts; actives raise or lower the signal
How it was run: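 PAI-1 levels, determined by ELISA, served as the endpoint in human foreskin fibroblast cultures exposed to compound for 24 h, with DMSO as baseline.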

[17] = read-out: Intercellular Adhesion Molecule 1 (ICAM1), ICAM1 (gene 3383); assay: BSK_KF3CT_ICAM1: BioMAP Diversity Plus: KF3CT Assay for Intercellular Adhesion Molecule 1 (ICAM1) Biomarker Activity (AID 2283067); settings: primary human keratinocytes with fibroblasts; actives raise or lower the signal
How it was run: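 Human keratinocyte plus foreskin fibroblast primary co-culture was exposed to chemical for 24 h. ICAM-1 was then quantified by ELISA, and the data were fit bidirectionally against DMSO as the negative control and baseline.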

[18] = read-out: Interferon-gamma inducible Protein 10 (IP10), CXCL10 (gene 3627); assay: BSK_KF3CT_IP10: BioMAP Diversity Plus: KF3CT Assay for Interferon-gamma inducible Protein 10 (IP10) Biomarker Activity (AID 2283068); settings: primary human keratinocytes with fibroblasts; actives raise or lower the signal
How it was run: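 KF3CT co-culture (keratinocytes + foreskin fibroblasts), 24 h compound, IP-10 by ELISA; bidirectional fit vs DMSO baseline.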

[19] = read-out: Interleukin-1 alpha (IL1a), IL1A (gene 3552); assay: BSK_KF3CT_IL1a: BioMAP Diversity Plus: KF3CT Assay for Interleukin-1 alpha (IL1a) Biomarker Activity (AID 2283070); settings: primary human keratinocytes with fibroblasts; actives raise or lower the signal
How it was run: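 Human keratinocyte plus foreskin fibroblast primary co-culture, sampled 24 h after chemical dosing. IL-1a measured by ELISA; responses fitted bidirectionally against DMSO baseline (negative control), so gain or loss of signal both count.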

[20] = BSK_KF3CT_SRB: Viability Assessment in the BioMAP Diversity Plus: KF3CT Assay (AID 2283069); settings: primary human keratinocytes with fibroblasts
How it was run: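 Human primary keratinocyte plus foreskin fibroblast co-culture exposed to chemicals for 24 h. Total protein measured by 0.1% sulforhodamine B staining after 10% TCA fixation, read at 560 nm; bidirectional fitting versus DMSO baseline.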

Measured: AC50

O=C(O)c1cc(Oc2ccc(C(F)(F)F)cc2Cl)ccc1[N+](=O)[O-]
not listed: [20]
inactive: all other assays above

CCOP(=S)(OCC)Oc1ccc2c(C)c(Cl)c(=O)oc2c1
active: [3] 27.9 µM | [6] 20 µM | [10] 13.6 µM | [14] 5.06 µM | [15] 31.3 µM | [19] 14.4 µM
not listed: [9] | [20]
inactive: all other assays above

CNC(=O)ON=C(C)SC
not listed: [20]
inactive: all other assays above

CCOC(=O)CC(SP(=O)(OC)OC)C(=O)OCC (stereo unspecified)
active: [15] 10.8 µM
not listed: [20]
inactive: all other assays above

C#CCC1=C(C)C(OC(=O)C2C(C=C(C)C)C2(C)C)CC1=O (stereo unspecified)
active: [3] 29.6 µM | [6] 29.4 µM | [8] 37.8 µM | [9] 31.5 µM | [10] 29.2 µM | [11] 33.3 µM | [13] 37 µM | [14] 31.6 µM | [15] 34.8 µM | [16] 32 µM
inactive: [1] | [2] | [4] | [5] | [7] | [12] | [17] | [18] | [19]

Cc1nn(-c2cc(NS(C)(=O)=O)c(Cl)cc2Cl)c(=O)n1C(F)F
not listed: [20]
inactive: all other assays above

CSC1=N[C@@](C)(c2ccccc2)C(=O)N1Nc1ccccc1
active: [6] 25 µM | [9] 23.3 µM
not listed: [20]
inactive: all other assays above

C=C(C)[C@H]1Cc2c(ccc3c2O[C@@H]2COc4cc(OC)c(OC)cc4[C@@H]2C3=O)O1
active: [1] 0.164 µM | [7] 771 nM | [9] 0.486 µM | [15] 7.69 µM | [18] 31.8 µM
not listed: [20]
inactive: all other assays above

CN(C)C(=O)Nc1cccc(C(F)(F)F)c1
not listed: [20]
inactive: all other assays above

CC(C)[C@H](C(=O)O[C@H](C#N)c1cccc(Oc2ccccc2)c1)c1ccc(Cl)cc1
active: [1] 4.81 µM | [9] 3.36 µM | [14] 3.97 µM
not listed: [18]
inactive: all other assays above

CCOP(=S)(Oc1cnc(C(C)(C)C)nc1)OC(C)C (stereo unspecified)
active: [1] 20 µM | [3] 29.2 µM | [6] 31.3 µM | [9] 31.7 µM | [10] 20 µM | [11] 37 µM | [13] 31.6 µM | [15] 26.8 µM | [18] 18.4 µM | [19] 24.1 µM
inactive: [2] | [4] | [5] | [7] | [8] | [12] | [14] | [16] | [17]

CCCCSP(=O)(SCCCC)SCCCC
active: [1] 20 µM | [3] 20 µM | [6] 20 µM | [9] 30.6 µM | [10] 14.6 µM
not listed: [20]
inactive: all other assays above

CSc1nnc(C(C)(C)C)c(=O)n1N
active: [3] 12.7 µM | [4] 1.32 µM | [6] 3.97 µM | [12] 30.4 µM
not listed: [20]
inactive: all other assays above
